From PubChem BioAssay (NCATS)
Inconclusive results are not listed. Active and inactive are the calls of the source. The call rests on the fitted dose curve.

Assays:
[1] = Primary qHTS for inhibitors of SARS-S pseudo-typed particle cell entry (AID 1479145); conditions: outcome: dose series up to 57.1 µM unless noted; further: nearly all actives have a fitted effect of over 45% in size; on activity change, negative = inhibition: on the % scale 0 is the no-effect control and ±100 the full control effect
[2] = Primary qHTS for Huh7 cytotoxicity: counterscreen for inhibitors of MERS-S pseudotyped particle cell entry (AID 1479147); conditions: outcome: dose series up to 57.1 µM unless noted; on activity change, negative = cytotoxicity: on the % scale 0 is the no-effect control and ±100 the full control effect
[3] = Primary qHTS for inhibitors of MERS-S pseudo-typed particle cell entry (AID 1479149); conditions: outcome: dose series up to 57.1 µM unless noted; further: nearly all actives have a fitted effect of over 60% in size; on activity change, negative = inhibition: on the % scale 0 is the no-effect control and ±100 the full control effect
[4] = Primary qHTS for Vero E6 cytotoxicity: counterscreen for inhibitors of SARS-S pseudo-typed particle cell entry (AID 1479150); conditions: outcome: dose series up to 57.1 µM unless noted; on activity change, negative = cytotoxicity: on the % scale 0 is the no-effect control and ±100 the full control effect
[5] = Cytotoxicity counterscreen for inhibitors of SARS-CoV-2 cell entry (AID 1645845); conditions: outcome: dose series up to 57.1 µM unless noted; further: nearly all actives have a fitted effect of over 50% in size
Procedure, shortened: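 48 h compound treatment (after 1 h preincubation), HEK293-ACE2 cells, 37 C/5% CO2; ATP luminescence endpoint; normalized to cell wells and media blanks.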

[6] = Primary qHTS to identify inhibitors of SARS-CoV-2 cell entry (AID 1645846); conditions: SARS-CoV-2 pseudovirus cell entry assay, luminescence; activity change, negative = inhibition: at 57.1 µM (top of the series) unless noted; further: nearly all actives have a fitted effect of over 45% in size
Procedure, shortened: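 HEK293-ACE2 (Expi293F, stable hACE2), 1500 cells/well, o/n 37C; cpd 23 nL pin, 1 h; MLV-PP w/ SARS-CoV-2-S (Wuhan-Hu-1, Δ19 C-term); 48 h 37C; Bright-Glo luminescence; normalized vs S-PP and bald PP.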

O=S(=O)(O)Oc1ccc(C(c2ccc(OS(=O)(=O)O)cc2)c2ccccn2)cc1
inactive: Potency [1] | Potency [2] | Potency [3] | Potency [4] | Potency [5] | Potency [6]

CNC[C@@H]1CC[C@@H](N)[C@@H](O[C@H]2[C@H](O)[C@@H](O[C@H]3OC[C@](C)(O)[C@H](NC)[C@H]3O)[C@H](N)C[C@@H]2N)O1
-15.6%: activity change, negative = inhibition [6]
inactive: Potency [1] | Potency [2] | Potency [3] | Potency [4] | Potency [5]

OCCOCCOCCO
inactive: Potency [1] | Potency [2] | Potency [3] | Potency [4] | Potency [5] | Potency [6]

CCCC[C@H](C)C[C@H](O)/C=C/[C@H]1[C@H](O)CC(=O)[C@@H]1CCCC/C=C/C(=O)O
-18.9%: activity change, negative = inhibition [6]
inactive: Potency [1] | Potency [2] | Potency [3] | Potency [4] | Potency [5]

C1CNCCN1
2.96% [at 114 µM]: activity change, negative = inhibition [6]
inactive: Potency [1] | Potency [2] | Potency [3] | Potency [4] | Potency [5]

ClCC1CO1 (stereo not given) (tested in a mixture with another compound)
inactive: Potency [1] | Potency [2] | Potency [3] | Potency [4] | Potency [5]
-15.1%: activity change, negative = inhibition [6]

CC(C=CC1=C(C)CCCC1(C)C)=CC=CC(C)=CC(=O)Oc1c(C)c(C)c2c(c1C)CC[C@@](C)(CCC[C@H](C)CCC[C@H](C)CCCC(C)C)O2
inactive: activity change, negative = inhibition [1] -3.62% [at 5.34 µM] | activity change, negative = cytotoxicity [2] -9.73% [at 5.34 µM] | outcome [3] inactive [at 5.34 µM] | activity change, negative = cytotoxicity [4] -3.15% [at 5.34 µM] | activity change, negative = cytotoxicity [5] -2.74% [at 5.25 µM] | outcome [6] inactive [at 5.25 µM]

Cc1nc(NS(=O)(=O)c2ccc(N)cc2)nc(C)c1Br
inactive: Potency [1] | Potency [2] | Potency [3] | Potency [4] | Potency [5]
-21.5%: activity change, negative = inhibition [6]

COc1cc2c(cc1OC)[C@@H](Cc1cc(OC)c(OC)c(OC)c1)[N+](C)(CCCOC(=O)CC/C=C/CCC(=O)OCCC[N+]1(C)CCc3cc(OC)c(OC)cc3[C@H]1Cc1cc(OC)c(OC)c(OC)c1)CC2 (stereo not given in full)
-24%: activity change, negative = inhibition [6]
inactive: Potency [1] | Potency [2] | Potency [3] | Potency [4] | Potency [5]

CNC(=O)OCc1cccc(COC(=O)NC)n1
inactive: Potency [1] | Potency [2] | Potency [3] | Potency [4] | Potency [5] | Potency [6]

Cn1c(=O)cc(N2CCC[C@@H](N)C2)n(Cc2cc(F)ccc2C#N)c1=O
-23.7%: activity change, negative = inhibition [6]
inactive: Potency [1] | Potency [2] | Potency [3] | Potency [4] | Potency [5]

CC(C)(CO)[C@@H](O)C(=O)NCCC(=O)NCCSSCCNC(=O)CCNC(=O)[C@H](O)C(C)(C)CO
-13.3%: activity change, negative = inhibition [6]
inactive: Potency [1] | Potency [2] | Potency [3] | Potency [4] | Potency [5]

Cc1cc(-c2ccc(N=Nc3c(S(=O)(=O)O)cc4cc(S(=O)(=O)O)cc(N)c4c3O)c(C)c2)ccc1N=Nc1c(S(=O)(=O)O)cc2cc(S(=O)(=O)O)cc(N)c2c1O
inactive: Potency [1] | Potency [2] | Potency [3] | Potency [4] | Potency [5]
2.81%: activity change, negative = inhibition [6]

OC[C@H]1OC(O)C[C@@H](O)[C@@H]1O (stereo not given in full)
-11.1%: activity change, negative = inhibition [6]
inactive: Potency [1] | Potency [2] | Potency [3] | Potency [4] | Potency [5]

CC(=O)OC1CCC2(C)C(=CCC3C2CCC2(C)C(c4cccnc4)=CCC32)C1 (stereo not given)
inactive: Potency [1] | Potency [2] | Potency [3] | Potency [4] | Potency [5]
-20%: activity change, negative = inhibition [6]

C=C1CC[C@H](O)C/C1=C\C=C1/CCC[C@]2(C)[C@@H]([C@H](C)CC[C@H](O)C(C)(C)O)CC[C@@H]12
-14.2%: activity change, negative = inhibition [6]
inactive: Potency [1] | Potency [2] | Potency [3] | Potency [4] | Potency [5]

O=C(O)CCCN1CCC(O[C@@H](c2ccc(Cl)cc2)c2ccccn2)CC1
-17.2%: activity change, negative = inhibition [6]
inactive: Potency [1] | Potency [2] | Potency [3] | Potency [4] | Potency [5]

CCCCC(=O)O[C@]1(C(=O)COC(C)=O)CC[C@H]2[C@@H]3CCC4=CC(=O)C=C[C@]4(C)[C@H]3[C@@H](O)C[C@@]21C
inactive: Potency [1] | Potency [2] | Potency [3] | Potency [4] | Potency [5]
-22.7%: activity change, negative = inhibition [6]

CC[C@@H](C)C[C@@H](C)CCCCCCCCC(=O)NC1C[C@@H](O)[C@@H](NCCN)NC(=O)[C@@H]2[C@@H](O)CCN2C(=O)[C@H]([C@H](O)CCN)NC(=O)[C@H]([C@H](O)[C@@H](O)c2ccc(O)cc2)NC(=O)[C@@H]2C[C@@H](O)CN2C(=O)[C@H]([C@@H](C)O)NC1=O (stereo not given in full)
-9.2% [at 27.1 µM]: activity change, negative = inhibition [6]
inactive: Potency [1] | Potency [2] | Potency [3] | Potency [4] | Potency [5]

C=C(C)C1CC=C(C)CC1 (stereo not given)
inactive: Potency [1] | Potency [2] | Potency [3] | Potency [4] | Potency [5]
-21.4% [at 114 µM]: activity change, negative = inhibition [6]
